{"source": "PubChem BioAssay (NCATS)", "key": {"[1]": {"biological_target": "Alpha-galactosidase A (Homo sapiens) (UniProt P06280)", "sequence (P06280 whole entry, looked up)": "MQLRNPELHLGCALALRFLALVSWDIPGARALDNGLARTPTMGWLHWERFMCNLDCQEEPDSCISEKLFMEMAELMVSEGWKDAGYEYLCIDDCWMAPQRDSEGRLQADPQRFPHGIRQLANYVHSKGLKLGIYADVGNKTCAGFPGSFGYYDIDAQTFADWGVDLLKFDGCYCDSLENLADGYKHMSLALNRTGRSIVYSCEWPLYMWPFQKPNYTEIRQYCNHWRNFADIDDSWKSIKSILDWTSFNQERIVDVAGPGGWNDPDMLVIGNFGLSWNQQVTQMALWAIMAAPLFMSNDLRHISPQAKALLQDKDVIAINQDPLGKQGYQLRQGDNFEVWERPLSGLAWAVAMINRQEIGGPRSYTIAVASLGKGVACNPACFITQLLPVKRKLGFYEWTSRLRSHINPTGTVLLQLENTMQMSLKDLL", "assay": "Counterscreen for Glucocerebrosidase Inhibitors: qHTS Assay for Human alpha-Galactosidase at pH 4.5 (AID 992)", "summary_of_the_method": "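Human enzyme (2 nM) with 80 uM 4-methylumbelliferyl alpha-D-galactopyranoside in 50 mM citric acid, 0.005% Tween-20, pH 4.5, 20 min at room temperature. Compounds 0.7 nM–77 uM; fluorescence Ex 365/Em 440 after pH 10 stop; AC50 from Hill fits.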"}, "[2]": {"biological_target": "alpha-glucosidase (Oryza sativa, rice) (UniProt Q653V4)", "assay": "Counterscreen for Glucocerebrosidase Inhibitors: qHTS Assay for Rice alpha-Glucosidase at pH 5.0 (AID 997)", "summary_of_the_method": "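Rice alpha-glucosidase (4 nM final) with 400 uM 4-methylumbelliferyl-alpha-D-glucopyranoside in citrate buffer pH 5.0, 20 min at room temperature, stopped at pH 10; fluorescence 365/440 nm, compounds 0.7 nM–77 uM, AC50 from Hill fits.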"}, "[3]": {"biological_target": "DNA repair nuclease/redox regulator APEX1 (Homo sapiens) (UniProt P27695)", "sequence (P27695 whole entry, looked up)": "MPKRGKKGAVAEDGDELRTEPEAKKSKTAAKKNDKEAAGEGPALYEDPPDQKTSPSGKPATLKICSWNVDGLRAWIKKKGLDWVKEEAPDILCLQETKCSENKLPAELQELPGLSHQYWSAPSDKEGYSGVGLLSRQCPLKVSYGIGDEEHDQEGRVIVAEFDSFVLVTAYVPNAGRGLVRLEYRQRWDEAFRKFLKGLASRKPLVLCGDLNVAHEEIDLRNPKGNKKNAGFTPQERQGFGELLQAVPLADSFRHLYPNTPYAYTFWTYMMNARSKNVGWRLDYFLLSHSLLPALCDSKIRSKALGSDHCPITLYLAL", "assay": "qHTS Validation Assay for Inhibitors of the Human Apurinic/apyrimidinic Endonuclease 1 (APE1) (AID 1705; note: potency is the fitted concentration of half-maximal effect)", "summary_of_the_method": "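Substrate: 50 nM final fluorophore/quencher THF-abasic duplex. Enzyme preincubated with compounds 15 min, RT. Progress derived from fluorescence difference, third minus first kinetic read.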"}, "[4]": {"assay": "qHTS for differential inhibitors of proliferation of Plasmodium falciparum line 7G8 (AID 1815);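 note: parasite growth measured after three days of incubation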; note: potency is the fitted concentration of half-maximal effect"}, "[5]": {"assay": "qHTS for differential inhibitors of proliferation of Plasmodium falciparum line GB4 (AID 1816);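 note: parasite growth measured after 72 h incubation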; note: potency is the fitted concentration of half-maximal effect", "settings": "Potency: Plasmodium falciparum GB4 proliferation inhibition"}, "[6]": {"assay": "qHTS for differential inhibitors of proliferation of Plasmodium falciparum line 3D7 (AID 1876); note: potency is the fitted concentration of half-maximal effect"}, "[7]": {"assay": "Counterscreen for APE1 Inhibitors: Fluorescent Dye Displacement Validation Assay (AID 1707)", "summary_of_the_method": "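Thiazole Orange (250 nM) bound to 50 nM TAMRA-labelled dsDNA with tetrahydrofuran abasic site; displacement by DNA-binding compounds lowers fluorescence. Buffer 50 mM Tris-HCl pH 7.5, 50 mM NaCl, 2 mM MgCl2, 0.01% Tween-20; endpoint read at 480/540 nm.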"}, "[8]": {"biological_target": "Endonuclease 4 (Escherichia coli (strain K12)) (UniProt P0A6C1)", "assay": "Counterscreen for APE1 Inhibitors: qHTS Validation Assay for Inhibitors of Endonuclease IV (AID 1708)", "summary_of_the_method": "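2 nM enzyme was preincubated with compounds for 15 min at room temperature in 50 mM Tris-HCl pH 7.5, 50 mM NaCl, 2 mM MgCl2, 1 mM DTT, 0.01% Tween-20. 50 nM THF-abasic TAMRA/BHQ-2 duplex substrate started the reaction.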"}}, "note": "Inconclusive results are not listed. Entries that show only a call come without a potency. The source made the active and inactive calls. Calls come from the whole dose curve; as a rule, active = well fitted curve in the direction sought with a large enough effect; inconclusive = small, poorly fitted or top-dose-only effect, or another doubt; inactive = no such curve, though single readings can be large; an effect the other way counts as inactive or inconclusive.", "data": [{"molecule": "CCCCCCCC/C=C\\CCCCCCCC(=O)NCCc1ccc(O)c(O)c1", "values": [{"measurement": "outcome", "setting": "[1]", "result": "inactive"}, {"measurement": "outcome", "setting": "[2]", "result": "inactive"}, {"measurement": "Potency", "setting": "[3]", "result": "inactive"}, {"measurement": "Potency", "setting": "[4]", "result": "7.08 µM (active)"}, {"measurement": "Potency", "setting": "[5]", "result": "11.2 µM (active)"}, {"measurement": "Potency", "setting": "[6]", "result": "8.91 µM (active)"}]}, {"molecule": "COc1ccc(NC(=O)c2ccc(-c3ccc(-c4noc(C)n4)cc3C)cc2)cc1N1CCN(C)CC1", "values": [{"measurement": "outcome", "setting": "[1]", "result": "inactive"}, {"measurement": "outcome", "setting": "[2]", "result": "inactive"}, {"measurement": "Potency", "setting": "[3]", "result": "inactive"}, {"measurement": "Potency", "setting": "[7]", "result": "inactive"}, {"measurement": "Potency", "setting": "[8]", "result": "inactive"}, {"measurement": "Potency", "setting": "[4]", "result": "4.47 µM (active)"}, {"measurement": "Potency", "setting": "[5]", "result": "3.98 µM (active)"}, {"measurement": "Potency", "setting": "[6]", "result": "2.82 µM (active)"}]}, {"molecule": "O=C(O)c1ccccc1Nc1cccc(OCc2ccc3ccccc3n2)c1", "values": [{"measurement": "outcome", "setting": "[1]", "result": "inactive"}, {"measurement": "outcome", "setting": "[2]", "result": "inactive"}, {"measurement": "Potency", "setting": "[3]", "result": "inactive"}, {"measurement": "Potency", "setting": "[7]", "result": "inactive"}, {"measurement": "Potency", "setting": "[8]", "result": "inactive"}, {"measurement": "Potency", "setting": "[6]", "result": "inactive"}]}, {"molecule": "CCn1c(=O)[nH]c2cc(Cl)c(Cl)cc21", "values": [{"measurement": "outcome", "setting": "[1]", "result": "inactive"}, {"measurement": "outcome", "setting": "[2]", "result": "inactive"}, {"measurement": "Potency", "setting": "[3]", "result": "inactive"}, {"measurement": "Potency", "setting": "[7]", "result": "inactive"}, {"measurement": "Potency", "setting": "[8]", "result": "inactive"}, {"measurement": "Potency", "setting": "[4]", "result": "inactive"}, {"measurement": "Potency", "setting": "[5]", "result": "inactive"}, {"measurement": "Potency", "setting": "[6]", "result": "inactive"}]}, {"molecule": "NC(=Nc1ccccc1)NC(=O)c1nc(Cl)c(N)nc1N", "values": [{"measurement": "outcome", "setting": "[1]", "result": "inactive"}, {"measurement": "Potency", "setting": "[3]", "result": "inactive"}, {"measurement": "Potency", "setting": "[7]", "result": "inactive"}, {"measurement": "Potency", "setting": "[4]", "result": "8.91 µM (active)"}, {"measurement": "Potency", "setting": "[5]", "result": "12.6 µM (active)"}, {"measurement": "Potency", "setting": "[6]", "result": "3.55 µM (active)"}]}, {"molecule": "[N-]=[N+]=Nc1ccc(C(=O)CSC[C@H](NC(=O)CC[C@H](N)C(=O)O)C(=O)NCC(=O)O)cc1", "values": [{"measurement": "Potency", "setting": "[3]", "result": "20 µM (active)"}, {"measurement": "Potency", "setting": "[7]", "result": "inactive"}, {"measurement": "Potency", "setting": "[4]", "result": "inactive"}, {"measurement": "Potency", "setting": "[6]", "result": "inactive"}]}, {"molecule": "CCCCC[C@H](CC(=O)NO)C(=O)N[C@H](C(=O)N1CCC[C@H]1CO)C(C)C", "values": [{"measurement": "Potency", "setting": "[3]", "result": "inactive"}, {"measurement": "Potency", "setting": "[7]", "result": "inactive"}, {"measurement": "Potency", "setting": "[8]", "result": "inactive"}, {"measurement": "Potency", "setting": "[4]", "result": "2.24 µM (active)"}, {"measurement": "Potency", "setting": "[5]", "result": "2 µM (active)"}, {"measurement": "Potency", "setting": "[6]", "result": "1.78 µM (active)"}]}, {"molecule": "NC(N)=N[C@@H](CCC(=O)O)C(=O)O", "values": [{"measurement": "Potency", "setting": "[3]", "result": "inactive"}, {"measurement": "Potency", "setting": "[7]", "result": "inactive"}, {"measurement": "Potency", "setting": "[8]", "result": "inactive"}, {"measurement": "Potency", "setting": "[4]", "result": "inactive"}, {"measurement": "Potency", "setting": "[5]", "result": "inactive"}, {"measurement": "Potency", "setting": "[6]", "result": "inactive"}]}, {"molecule": "Cc1ccccc1/C=C/C1=NCCN1", "values": [{"measurement": "Potency", "setting": "[3]", "result": "inactive"}, {"measurement": "Potency", "setting": "[7]", "result": "inactive"}, {"measurement": "Potency", "setting": "[4]", "result": "8.91 µM (active)"}, {"measurement": "Potency", "setting": "[5]", "result": "11.2 µM (active)"}]}, {"molecule": "CC(=O)[C@H]1CCC2C3CC=C4C[C@@H](OS(=O)(=O)O)CC[C@]4(C)C3CC[C@@]21C", "note": "(stereo partly specified)", "values": [{"measurement": "Potency", "setting": "[3]", "result": "inactive"}, {"measurement": "Potency", "setting": "[8]", "result": "inactive"}, {"measurement": "Potency", "setting": "[4]", "result": "inactive"}, {"measurement": "Potency", "setting": "[5]", "result": "inactive"}, {"measurement": "Potency", "setting": "[6]", "result": "inactive"}]}, {"molecule": "COc1ccc2c(c1)c(CC(=O)O)c(C)n2Cc1ccc(Cl)cc1", "values": [{"measurement": "outcome", "setting": "[1]", "result": "inactive"}, {"measurement": "Potency", "setting": "[3]", "result": "inactive"}, {"measurement": "Potency", "setting": "[7]", "result": "inactive"}, {"measurement": "Potency", "setting": "[8]", "result": "inactive"}, {"measurement": "Potency", "setting": "[4]", "result": "14.1 µM (active)"}, {"measurement": "Potency", "setting": "[5]", "result": "10 µM (active)"}, {"measurement": "Potency", "setting": "[6]", "result": "11.2 µM (active)"}]}]}
